TRHR PAM: allosteric enhancers of human TRH receptor; P34981; TRHR cells, fluo-8 calcium fluorescence, EC20 TRH enhancement; enhancement, % at 2 µM; hit rate 0.66% among 360,000; AID 493056; in the data active = enhancement above about 30%
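TRHR-expressing cells loaded with fluo-8 calcium dye were read kinetically (ex 480/em 530) during compound addition, then stimulated with an EC20 of TRH (10 nM final). Enhancement of the Gq-mediated intracellular calcium response was scored.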
GRP78 ERSR act: ER stress response induction in glioma. hit rate 0.02% among 420,000. U87-MG GRP78 promoter luciferase reporter, 16 h. Potency, µM, most hits filed as activators; active = well fitted activation curve with a large enough effect; inconclusive = small, poorly fitted or top-dose-only effect; inactive = no such curve, though single readings can be large or run the other way; also: series mostly up to about 76 µM; nearly all actives have a fitted effect of over 35% in size
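Stably transfected U87-MG glioma cells carrying a GRP78-based luciferase sensor; 16 h compound incubation. Luminescence end-point read 10 min after Bright-Glo addition at room temperature.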
TRHR agonist: TRH receptor (human) agonism | hit rate 0.18% among 360,000 | P34981 | TRHR cells, calcium flux fluo-8, FDSS agonist mode | AID 493084 | activation, % at 2 µM
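TRHR-expressing cells, plated overnight in medium with 10% serum, were loaded with fluo-8 calcium dye at room temperature. After a 10 s baseline, library compound was pin-added and calcium release was recorded kinetically (ex 480/em 530) as agonist response.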
D1 potentiator: human D1 dopamine receptor positive modulation | potentiation, % at 10 µM | hit rate 0.036% among 360,000 | HEK293 TREx D1 cells, calcium flux, dopamine EC20 potentiation | P21728; in the data active = potentiation above about 30%
Target sequence (P21728 whole entry, looked up): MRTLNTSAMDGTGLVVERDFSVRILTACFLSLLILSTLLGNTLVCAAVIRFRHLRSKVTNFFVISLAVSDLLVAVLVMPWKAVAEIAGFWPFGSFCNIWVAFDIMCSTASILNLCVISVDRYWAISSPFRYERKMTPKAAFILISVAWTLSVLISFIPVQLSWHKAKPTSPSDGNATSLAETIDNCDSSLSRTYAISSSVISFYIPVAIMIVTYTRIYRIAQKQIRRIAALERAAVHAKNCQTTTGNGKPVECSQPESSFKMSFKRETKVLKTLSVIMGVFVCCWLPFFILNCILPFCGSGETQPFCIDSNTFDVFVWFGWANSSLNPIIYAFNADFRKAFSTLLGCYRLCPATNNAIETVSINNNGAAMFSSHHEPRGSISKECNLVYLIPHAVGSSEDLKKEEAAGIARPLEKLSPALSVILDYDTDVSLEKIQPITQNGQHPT
D1 ag: agonists of human D1 dopamine receptor | HEK293 T-REx D1 cells, calcium flux, agonist mode | hit rate 1% among 360,000 | AID 504660 | P21728 | activation, % at 2 µM
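Tetracycline-induced HEK293 TREx D1 cells, force-coupled to calcium signalling, were dye-loaded with a no-wash calcium kit. Compound was pin-added after a 10 s baseline. Fluorescence was read kinetically at 1 cycle/s for 180 s, with calcium rises flagged as agonism.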
D1 antagonist: human D1 dopamine receptor antagonism; P21728; HEK293 TREx D1 cells, calcium flux, dopamine EC80; active compounds read low; activity change, negative = inhibition, % at 10 µM; hit rate 3.2% among 360,000; in the data active = activity change below about -30%
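Inducible Hek293 Trex D1 cells (tetracycline, overnight, 30 C). Calcium dye 30–90 min RT. Antagonist mode: EC80 dopamine added after 180 s compound read.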
Of the large screens only hits and unclear results are named; the others gave an inactive call; ! = not active in a repeat. Only some compounds are listed: those with a hit (about 4% of all), similar ones and a draw of the others. Rule as the data show it, unless noted: active = activation above about 30%; inactive = the rest.

COc1ccc(C)cc1NC(=O)Nc1ccc(Br)cn1	none
COc1ccc(CCNC(=O)C2CCN(c3ccc(N4CCOCC4)nn3)CC2)c(OC)c1	D1 antagonist -33
NNC(=O)c1cc(O)c(O)c(O)c1	D1 antagonist -36
CCOCCCNC(=O)c1cn(CC)c2ccc(S(=O)(=O)N3CCC(C)CC3)cc2c1=O	D1 antagonist -34.5
c1ccc(-c2nn3c(Cn4cnc5ccccc54)nnc3s2)cc1	D1 antagonist -33.4
O=c1[nH]c2ccc(NCc3ccc(-c4ccc(F)cc4)o3)cc2[nH]1	D1 ag 33.5
CSc1ccc(/C=N/NC(=O)CN2CCN(Cc3ccc(Cl)cc3)CC2)cc1	D1 ag 38
CCOc1ccc(C2NC(=O)Cc3cc(OC)c(OC)cc32)cc1 (configuration not stated)	none
Cc1nc(C)n(CC(=O)NCC2Cc3cc(-c4cccc(OC(F)(F)F)c4)ccc3O2)n1 (configuration not stated)	none (no result: TRHR PAM, TRHR agonist, D1 potentiator, D1 ag, D1 antagonist)
N#Cc1c(C(F)(F)F)cc(-c2cccs2)nc1SCC(=O)Nc1cccc(C(F)(F)F)c1	D1 ag 68
Cc1cnc(NC(=O)c2c(-c3ccccc3)noc2C)s1	D1 antagonist -34
COc1ccc(C(=O)N2CCC3(CC2)c2ccccc2[C@@H](NC(=O)c2ccccn2)[C@@H]3OC)c(O)c1	none (no result: TRHR PAM, TRHR agonist, D1 potentiator, D1 ag, D1 antagonist)
Cc1cc(C)cc(NC(=O)CCCCCN2C(=O)[C@@H]3Cc4ccccc4CN3C2=O)c1	D1 antagonist -40
CCOc1ccc(CCNC(=O)c2cn(-c3cccc(OC)c3)c(=O)c3ccccc23)cc1	D1 antagonist -41.7
O=S1(=O)c2ccccc2N(Cc2ccc(F)cc2)c2ccccc21	none
O=C(COC(=O)[C@H](Cc1ccccc1)NC(=O)c1cccs1)NC1CCCCC1	D1 antagonist -43
Cn1c(NC(=O)c2cc(Br)ccc2Cl)cc(=O)n(C)c1=O	D1 ag 33
C[C@H](NC(=O)c1ccco1)C(=O)NC1CCCCCC1	none
Cc1onc(-c2ccccc2)c1C(=O)OCC(=O)Nc1cccc(Cl)c1	D1 ag 47 (no result: D1 potentiator)
COc1ccc(CNc2nc3ccccc3n2CCN2CCCCC2)c(OC)c1	D1 antagonist -41
CC(=O)c1c(C)[nH]c(C(=O)COc2cc(C)ccc2C(C)C)c1C	D1 antagonist -36.3
CC(C)(C)NNC(=S)Nc1cccc(C(F)(F)F)c1	TRHR PAM 32
Cc1cc2c(s1)c1cnn(Cc3ccc(C(=O)O)cc3)c(=O)c1n2C	none (no result: GRP78 ERSR act)
Cc1cc(C)n(CCNC(=O)c2cc(COc3c(F)cccc3F)on2)n1	none
COc1ccc(OC)c(CNS(=O)(=O)c2cc(-c3onc(C)c3C)ccc2C)c1	D1 antagonist -38.1
CCOC(=O)N1CCC(NC(=O)c2cnn(-c3ccc(OC)cc3)c2C2CCN(C(=O)OC(C)(C)C)CC2)CC1	none
C[C@@H]1O[C@@]2(CS1)CN1CCC2CC1	none (no result: TRHR PAM, TRHR agonist, D1 potentiator, D1 ag, D1 antagonist)
Cc1cc(C)cc(N2C(=O)CSC23C(=O)N(CC(=O)Nc2ccc(F)cc2F)c2ccccc23)c1 (configuration not stated)	none
CC1CC(=O)N(c2ccc(C(C)C)cc2)C(=O)C1	D1 antagonist -32
COc1ccccc1C(=O)COC(=O)C(CCSC)NC(=O)COc1ccccc1 (configuration not stated)	TRHR PAM 30
CSc1cccc(CN2CCN(Cc3ccc(F)c(F)c3)C(CCO)C2)c1 (configuration not stated)	none
Cc1onc(-c2ccccc2)c1C(=O)OCC(=O)Nc1ccc(Cl)cc1	none
CCOC(=O)N1CCN(S(=O)(=O)c2ccc(C(=O)Nc3nc4ccccc4s3)cc2)CC1	none
COCC(C)NCc1cc2ccc(OC)cc2nc1N1CCN(c2ccc(F)cc2)CC1 (configuration not stated)	none (no result: TRHR PAM, TRHR agonist, D1 potentiator, D1 ag, D1 antagonist)
Cc1ccc(N2CC(NS(=O)(=O)c3cccnc3)CC2=O)cc1C (configuration not stated)	none
O=C(O)c1cccnc1C(=O)N1CCc2c([nH]c3ccccc23)C1C(F)(F)F (configuration not stated)	none
CSc1ccc(/C=N/NC(=O)CN2CCN(Cc3ccccc3)CC2)cc1	none
Cc1cc(C(=O)NC2CCCC(C)C2C)c2ccccc2n1 (configuration not stated)	D1 antagonist -30.7
CCC(=O)c1ccc(OCC(=O)OCC(=O)c2cc(C)n(C3CC3)c2C)cc1	none
COc1ccccc1Nc1cc(C)nc2c(C)ccc([N+](=O)[O-])c12	none
Cc1csc(NC(=O)c2cccnc2)n1	D1 antagonist -36.1
COc1ccccc1-c1ccnc(-n2ncc(C(=O)NCCc3ccccn3)c2C)n1	none (no result: TRHR PAM, TRHR agonist, D1 potentiator, D1 ag, D1 antagonist)
Fc1cccc(CSc2nc(NCCc3ccccc3)c3ccccc3n2)c1	D1 antagonist -46
COc1cc(/C=N/NC(=O)CC2(C)OCCO2)cc(Br)c1O	none
CCCn1cccc(C(=O)Nc2ccc(OC)cc2)c1=O	none
Cc1csc2ncnc(NC3CCN(Cc4ccccc4)CC3)c12	D1 antagonist -33
CO[C@H]1C[C@@H]2CC[C@@H](C)[C@@](O)(O2)C(=O)C(=O)N2CCCC[C@H]2C(=O)O[C@H]([C@H](C)C[C@@H]2CC[C@@H](O)[C@H](OC)C2)CC(=O)[C@H](C)/C=C(\C)[C@@H](O)[C@@H](OC)C(=O)[C@H](C)C[C@H](C)/C=C/C=C/C=C/1C	none (no result: TRHR PAM, TRHR agonist, D1 potentiator, D1 ag, D1 antagonist)
COc1ccc(NC(=O)c2cc(C3CCCCN3S(=O)(=O)Cc3ccccc3)on2)c(C)c1 (configuration not stated)	none (no result: TRHR PAM, TRHR agonist, D1 potentiator, D1 ag, D1 antagonist)
O=C(Nc1ccc(Oc2ccc(C(F)(F)F)cn2)c(Cl)c1)C1CC1	D1 antagonist -32
CCOC(=O)c1c(C)oc2nc(C)nc(NCCCN3CCN(c4cccc(C)c4)C(C)C3)c12 (configuration not stated)	TRHR PAM 38
COc1ccc(Cc2nc(-c3ccc(-n4cccc4)cc3)no2)cc1OC	D1 ag 32, D1 antagonist -39
CC(=O)c1ccc(NC(=O)C2CCCN(S(=O)(=O)c3cn(C)cn3)C2)cc1 (configuration not stated)	none
C#CCOCCOCCOCCNc1nc(N2CCN(C(=O)CCCCCCCCCCNC(=O)Cn3cc(CCCCCN)nn3)CC2)nc(N2CCN(C(=O)CCCCCCCCCCNC(=O)Cn3cc(C[C@@H](C)O)nn3)CC2)n1	D1 potentiator 43
COc1cc(CNc2ccc3[nH]c(=O)[nH]c3c2)ccc1OCc1ccccc1C	D1 antagonist -57
CCN(CC)/[N+]([O-])=N/OCOC(=O)C(C)c1ccc(CC(C)C)cc1 (configuration not stated)	none (no result: TRHR PAM, TRHR agonist, D1 potentiator, D1 ag, D1 antagonist)
CCOc1ccc(S(=O)(=O)N2CCN(c3nc(-c4ccccc4)nc4ccccc34)CC2)cc1OCC	none (no result: TRHR PAM, TRHR agonist, D1 potentiator, D1 ag, D1 antagonist)
COc1ccc(C(C)=O)cc1CN1C(=O)C(C)ON=C1c1cccc(C(F)(F)F)c1 (configuration not stated)	none (no result: TRHR PAM, TRHR agonist, D1 potentiator, D1 ag, D1 antagonist)
Cc1ccc(C(C)C)c(OCCCn2c(=O)oc3ccc(C)cc32)c1	none
O=C(NC1CCCC1)C1CCN(C(=O)c2ccc(-c3ccccc3)cc2)CC1	D1 antagonist -38
Cc1c(NC(=O)CSc2nnnn2-c2ccc(F)cc2)c(=O)n(-c2ccccc2)n1C	none
CCOc1nc(C)ccc1-c1noc(CC)n1	D1 antagonist -38.1
CC(=O)[C@@]1(O)CC[C@H]2[C@@H]3C[C@H](C)C4=CC(=O)C=C[C@]4(C)[C@@]3(F)[C@@H](O)C[C@@]21C	D1 antagonist -59
COCCN(C(=S)Nc1ccccc1C)C(C)c1cccnc1 (configuration not stated)	none

Source: PubChem (National Center for Advancing Translational Sciences (NCATS))
